High-throughput results: PubChem BioAssay, several laboratories
SKKanGAS inh = S. pyogenes SKKanGAS growth inhibitors in kanamycin, primary screen, streptokinase expression inhibitor project, SKKanGAS strain, BacTiter-Glo luminescence. inhibition, % at 7.5 µM. 6 h. 300,000 compounds, 1.3% hits;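 active = mean replicate score, as percent of positive control median, at least 50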;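 also: strain carries kanamycin resistance gene driven by streptokinase promoter and grows in 40 µg/ml kanamycin; loss of luminescence reflects streptokinase promoter inhibition or plain growth inhibition; 0% = median of DMSO wells and 100% = positive control at its reference dose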
tim10-1 inh = growth inhibitors of tim10-1 mutant yeast, primary screen, luminescence, uHTS; S. cerevisiae tim10-1 ts strain growth, BacTiter-Glo, 24 h; inhibition, % at 20 µM; 330,000 compounds, 2.2% hits; AID 463190, 2010;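 active = inhibition of at least 40%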;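 also: mutant grown at 25 °C; 0% = DMSO wells with yeast and 100% = wells holding no yeast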
NALP1 yeast inh = NALP1 inflammasome inhibitors in reconstituted yeast, colorimetric, S. cerevisiae, triplicate retest; S. cerevisiae NALP1/ASC/caspase-1 growth, X-gal OD620, 72 h; inhibition, % at 10 µM; 280,000 compounds, 0.61% hits; in the data active = inhibition mostly above about 24%, no sharp cut-off; inactive = mostly below about 32%
tim23-1 inh = growth inhibitors of tim23-1 mutant yeast, primary screen, luminescence, uHTS; S. cerevisiae tim23-1 growth, BacTiter-Glo luminescence, 24 h; inhibition, % at 20 µM; 330,000 compounds, 1.3% hits; AID 463212, 2010;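 active = growth inhibition of the mutant yeast at or above 50%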;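 also: temperature-sensitive mutant grown at 25 °C; plate controls were DMSO-treated mutant yeast for no effect and medium wells lacking yeast for full effect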
NALP3 yeast inh = NALP3 inflammasome inhibitors in reconstituted yeast, primary screen, luminescence, uHTS. Yeast reconstituted NLRP3/ASC/caspase-1, beta-gal luminescence, 24 h. inhibition, % at 10 µM. 330,000 compounds, 0.39% hits. AID 2825, 2010;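 active = inhibition of 50% or more; inactive = inhibition below 50%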;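 also: plate controls were induced DMSO wells for no effect and uninduced yeast grown without galactose for full effect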
TIM10 inh = growth inhibitors of isogenic TIM10 control yeast, primary screen, counter-screen for tim10-1 yeast inhibitor project, luminescence, uHTS; AID 463195, 2010; 330,000 compounds, 1.4% hits; S. cerevisiae TIM10 strain growth, BacTiter-Glo luminescence, 24 h; inhibition, % at 10 µM;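 active = inhibition of 40% or more at the single tested concentration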;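 also: wild-type TIM10 isogenic control strain grown at permissive 25 °C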
An asterisk follows results filed as active; x = not tested or not shown. Most compounds without a hit are left out; they make up all but 4.9% or so of the library.

SMILES	SKKanGAS inh	tim10-1 inh	NALP1 yeast inh	tim23-1 inh	NALP3 yeast inh	TIM10 inh
COc1ccc(-c2csc(NC(=O)c3ccccc3NS(=O)(=O)c3ccc(C)cc3)n2)cc1	53.8*	18.4	22.0	26.3	4.8	26.9
COc1ccc(C)cc1NC(=O)C(c1ccccc1)N1CCN(CC(=O)NC2CC2)CC1 (stereo unspecified)	x	15.7	x	9.9	21.4	6.1
CCN1CCN(C(=O)N[C@@H](C(=O)N[C@@H]2C(=O)N3[C@@H]2SC(C)(C)[C@@H]3C(=O)O)c2ccccc2)C(=O)C1=O	102.8*	5.2	51.6	13.4	-3.2	7.1
c1ccc(C2C3=C(Nc4ncnn42)c2ccccc2CCC3)cc1 (stereo unspecified)	2.6	7.8	-1.4	10.2	19.2	6.0
CC(C)(C)NC(=S)NNC(=O)[C@H]1C[C@@H]1c1ccccc1	-0.1	15.1	-0.6	3.5	11.2	15.4
CC(C)=CCc1c(O)c(CC=C(C)C)c2c(c1O)-c1cc(O)c(O)cc1CC2	18.1	23.8	x	30.2	9.4	1.7
O=C(COC(=O)c1cncc(Br)c1)NC1CCCCC1	-0.3	-1.3	-10.2	1.0	24.8	-22.1
FC(F)(F)c1ccc(Oc2ccc3ccccc3c2Br)nc1	63.0*	7.4	19.8	13.9	-1.2	20.9
O=C(NNC(=S)NC(=O)c1sc2ccccc2c1Cl)c1ccc(Cl)cc1	95.6*	-5.7	25.9	20.3	24.1	-32.2
O=C(COC(=O)c1c(F)cccc1Cl)NCC1CCCCC1	x	-10.8	x	16.2	19.9	-24.7
Cc1ccc2c(c1)COc1c3ccc(C(=O)N[C@@H](C)CO)cc3nn1-2	-8.7	15.0	7.5	22.6	11.5	12.0
COc1ccc2nc(N3CCCCC3)c(/C=C3\SC(=S)NC3=O)cc2c1	86.0*	22.4	x	28.4	24.6	22.0
CCOC(=O)c1ccc(NC2=CC(=O)C(=O)c3ccccc32)cc1	69.9*	-5.2	-6.6	-35.5	22.4	-13.4
CCc1cc2c(=O)n(Cc3ccco3)c(SCC(=O)NCC3CCCO3)nc2s1 (stereo unspecified)	2.0	8.9	17.2	6.9	13.7	-22.1
CCOc1ccc(C(NC(=O)CC)c2c(O)ccc3ccccc23)cc1 (stereo unspecified)	3.5	26.1	-4.1	18.7	2.0	9.2
CC1CCN(C(=O)c2ccc(CNS(=O)(=O)c3ccc(C(C)(C)C)cc3)cc2)CC1	x	-2.5	x	21.2	9.4	-0.1
CC(C)(C)C(=O)NC(=S)Nc1ccccc1N1CCCC1	-1.9	38.5	-3.7	5.8	-28.2	25.6
COc1ccc(OC)c(/C=N/N(C)c2ccccc2)c1	0.6	20.8	0.2	22.0	6.6	9.0
CCCCNc1c2c3c(cccc3n(C)c1=O)C(=O)c1ccccc1-2	53.6*	21.9	0.2	-2.7	22.4	-13.5
CCn1cc(C(=O)O)c(=O)c2cc(F)c(N3CCN(S(=O)(=O)c4ccc5c(c4)OCCO5)CC3)cc21	59.5*	-7.0	1.4	-7.4	31.8	-4.4
O=C(CCN1C(=O)COc2ccccc21)NCCN1CCN(c2ccccc2F)CC1	-1.0	-14.6	31.7*	1.3	24.6	-22.4
CC(C)n1nnnc1-c1ccc(Cl)cc1	-0.7	-5.7	12.3	-8.2	3.3	-5.7
O=C(Nc1ccc(-c2csc(Nc3ccc(Cl)cc3)n2)cc1)c1cc([N+](=O)[O-])cc(C(F)(F)F)c1	75.4*	12.0	x	25.3	21.0	-4.9
O=C(COC(=O)C1CC1)NCc1ccc(Cl)cc1Cl	x	-1.1	x	4.2	-7.3	5.8
O=C(NCCN1CCN(c2ccccc2)CC1)c1ccc(NC(=O)C2CCCO2)cc1 (stereo unspecified)	-5.4	6.7	42.1*	2.1	2.0	-14.3
SMILES	SKKanGAS inh	tim10-1 inh	NALP1 yeast inh	tim23-1 inh	NALP3 yeast inh	TIM10 inh
NS(=O)(=O)c1ccc(N2N=C(c3ccc(Br)cc3)CC2c2ccc(F)cc2)cc1 (stereo unspecified)	71.6*	20.3	29.0	20.0	-7.6	33.6
Cc1ccc2nc(SCC(=O)N3CCCCC3)nc(=O)n2c1	-0.3	13.7	x	11.2	24.2	2.0
CN(C)CCCNc1cc(-c2ccccc2)nc2cc(-c3cccc(F)c3)nn12	8.0	31.6	25.8*	-6.3	39.0	26.6
O=C(COn1nnc2ccc(C(F)(F)F)cc21)Nc1nnc(-c2ccccc2)o1	90.5*	-2.6	24.1	4.3	-5.1	-8.0
CCn1c(COc2ccccc2)nnc1SCC(=O)NC1CC1	4.5	5.6	10.0	4.4	3.8	-8.7
CNc1c(NS(=O)(=O)c2ccc3c(c2)CCCC3)c(=O)oc2ccccc12	-1.9	-25.2	13.7	-7.6	-3.1	3.1
CC(C)CCN(CCC(C)C)C/C(O)=C(\C#N)c1nc(-c2ccccc2)cs1	8.4	2.6	16.0	18.1	3.9	-1.3
CCCOc1ccc(C(=O)NNC(=S)NC(=O)c2ccccc2[N+](=O)[O-])cc1	78.2*	6.7	2.2	5.0	33.4	4.0
CCCC(=O)Nc1ccc(-c2nc3ncccc3o2)cc1	-0.5	-3.0	9.0	43.2	22.4	14.7
Cc1ccc2nc(NNC(=O)c3ccc(S(=O)(=O)N4CCc5ccccc5C4)cc3)sc2c1	79.4*	-10.4	32.2	23.4	-1.4	-25.3
O=C(NCc1ccccc1)c1ccc(OC2CSC2)cc1	6.0	5.1	34.6*	-10.1	21.8	-20.9
O=C(NC(=S)N1CCCCC1c1cccnc1)c1ccc(Br)cc1 (stereo unspecified)	8.3	32.4	-4.3	37.4	10.0	32.1
CN(C)CC/C=C1/c2cc(F)ccc2Sc2ccc(Cl)cc21	1.0	14.6	x	4.3	35.9	20.7
CCCCCCc1cc2cc(C(=O)OCC)c(=O)oc2cc1O	56.0*	18.8	7.4	15.4	-5.3	30.3
O=C(c1ccc2c(c1)OCO2)C1CCCN(C2CCN(CCc3ccccc3)CC2)C1 (stereo unspecified)	-10.4	-90.1	17.4	-151.4	13.2	-156.9
O=C(CCc1ccc(Oc2cc([N+](=O)[O-])cc([N+](=O)[O-])c2)cc1)NC1CCCC1	14.7	36.7	4.3	27.0	0.2	35.8
COc1cc(C)ccc1Oc1ncnc(N)c1[N+](=O)[O-]	-1.4	18.5	6.4	19.8	16.2	7.4
O=C(NC(=S)Nc1ccccc1)c1cc([N+](=O)[O-])ccc1N1CCOCC1	4.1	7.6	26.5*	10.3	22.6	10.0
CC(NCc1ccc(OCC(N)=O)cc1)C12CC3CC(CC(C3)C1)C2 (stereo unspecified)	2.2	-3.2	10.7	5.5	27.6	-4.8
C/C(=N\NC(=O)c1c(Br)cnn1C)c1ccc(NC(=O)c2ccc(F)cc2)cc1	-18.2	-4.6	-3.7	-15.8	2.6	-2.2
Cc1ccc(NC(NC(=O)c2ccccn2)C(Cl)(Cl)Cl)cc1 (stereo unspecified)	2.8	30.3	16.8	21.4	4.7	27.2
COCc1ccc(O)c2ncccc12	60.9*	-2.4	5.4	-12.4	18.0	3.0
O=C1c2ccccc2C(=O)c2[nH]c(=O)[nH]c21	62.3*	23.5	1.9	16.0	21.6	14.2
